Compound activity from PubChem BioAssay.
In the library only some 1.1% were active in any assay of this set; here they are far more common.
TrxR1 substrate = is turned over as a substrate by rat TrxR1; O89049; purified TrxR1 substrate turnover, NADPH consumption readout; Potency, µM (titrated, usually from 114 µM), without a hit: at the highest dose activity change, negative = substrate turnover; actives 0.01% (n = 390,000); also: potency is read from the fitted curve at half-maximal effect; nearly all actives have a fitted effect of over 50% in size
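Rat TrxR1, dispensed at 90 nM, was prereduced with 400 uM NADPH (final) for 5 min at ~22 deg C, then incubated with compound 15 min before 400 uM selenite. A first-read NADPH fluorescence drop versus no-compound background flagged substrates.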
LDHA block = LDHA (human) enzyme inhibition. P00338. purified LDHA, NADH/diaphorase-resazurin fluorescence; active compounds read low. activity change, % (values are at about 110 or 230 µM). actives 0.15% (n = 480,000). AID 1347041; in the data active = activity change below about -30%; inconclusive = mostly about -25% to -30%;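 also: plate controls were DMSO wells for no effect and wells without enzyme for full effect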
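LDH5 2 nM; NADH 0.06 mM, pyruvate 0.2 mM; 200 mM Tris pH 7.4, EDTA, Tween-20; 5 min RT. Detection: diaphorase 0.133 mg/mL + resazurin 37 µM, fluorescence ex540/em590 at 0 and 20 min; normalized to enzyme-free and DMSO wells.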
a7 integrin act = activates integrin-mediated alleviation for muscular dystrophy | actives 0.064% (n = 350,000) | Potency, µM (titrated, usually from 38.3 µM), inactives show at the top dose activation, actives largely listed as activators | alpha7betagal myoblasts, beta-gal FDG fluorescence, 48 h;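 also: potency is read from the fitted curve at half-maximal effect; 100% = response of the positive control SU9516; nearly all actives have a fitted effect of over 60% in size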
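alpha7betagal+/- myoblasts (passage 13, 250/well) treated 48 h at 37C with compounds at 1:260 dilution of DMSO stock. Lysed, then beta-galactosidase activity read as FDG fluorescence (ex 480/em 540) after 30 min, with pre-read for autofluorescence.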
TrxR1 inh = inhibitors of rat thioredoxin reductase 1 | O89049 | recombinant rTrxR1, NADPH fluorescence consumption, selenite substrate | Potency, µM (highest dose often 114 µM), for inactives: at the highest dose activity change, negative = inhibition, actives largely listed as inhibitors | actives 1% (n = 390,000); also: potency is read from the fitted curve at half-maximal effect; nearly all actives have a fitted effect of over 65% in size
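Rat TrxR1 (90 nM in the dispensed reagent) was pre-reduced with 400 uM NADPH for 5 min at room temperature, then incubated with compound for 15 min. After 400 uM selenite was added, NADPH fluorescence (Ex 340/Em 450 nm) was followed for 8 min.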
PI4K2A inh = inhibitors of human PI4K2A | purified PI4K2A, ADP-Glo luminescence, 1 h; active compounds read low | activity change, negative = inhibition, % at 76.9 µM | actives 0.13% (n = 420,000) | AID 1346378; in the data active = activity change below about -50%; inconclusive = mostly about -30% to -49%;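 also: -100% = wells without enzyme as full effect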
Target sequence (Q9BTU6 whole entry, looked up): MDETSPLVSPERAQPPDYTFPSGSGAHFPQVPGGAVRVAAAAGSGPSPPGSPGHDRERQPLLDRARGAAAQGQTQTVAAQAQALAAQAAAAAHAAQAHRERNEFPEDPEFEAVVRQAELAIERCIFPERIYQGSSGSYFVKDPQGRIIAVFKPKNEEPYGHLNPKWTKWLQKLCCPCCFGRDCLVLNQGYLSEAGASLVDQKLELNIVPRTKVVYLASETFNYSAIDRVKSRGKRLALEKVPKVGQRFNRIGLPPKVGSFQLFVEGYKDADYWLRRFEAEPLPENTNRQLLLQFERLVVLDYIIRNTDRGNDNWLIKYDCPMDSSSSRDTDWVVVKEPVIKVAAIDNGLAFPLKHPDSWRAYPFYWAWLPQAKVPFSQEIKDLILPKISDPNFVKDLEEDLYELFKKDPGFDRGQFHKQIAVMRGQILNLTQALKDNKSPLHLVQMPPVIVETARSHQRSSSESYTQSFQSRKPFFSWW
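ADP-Glo luminescence measured ADP generated by PI4K2A enzyme (4 ug/mL before mixing) with 1.2 mM PI substrate (pre-mix) and 300 microM ATP (pre-mix). Tris pH7.5 buffer with MgCl2, Triton X-100; 1 h reaction at ambient temperature.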
GALK inh = galactokinase (human) inhibition; P51570; Purified GALK, Kinase-Glo residual ATP luminescence; Potency, µM (top dose mostly 57.5 µM), for the others: at the top dose activity change, negative = inhibition, usual class: inhibitors; actives 0.007% (n = 270,000); AID 1868; also: potency is read from the fitted curve at half-maximal effect
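Luminescence from leftover ATP (Ultra-Glo luciferase/luciferin) served as read-out after a 1 h room-temperature reaction of 5 nM GALK with 35 uM ATP and 100 uM galactose.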
Active calls of the source: *; ? = inconclusive; . = no result given; [ ] = dose if it differs, or a comment. Unless noted, calls follow the shape of the dose curve; as a rule, active = well fitted curve in the direction sought with a large enough effect; inconclusive = small, poorly fitted or top-dose-only effect, or another doubt; inactive = no such curve, though single readings can be large; an effect the other way counts as inactive or inconclusive. Unless noted, % is scaled to controls: 0 for no effect and ±100 for the full control effect.

SMILES	TrxR1 substrate	LDHA block	a7 integrin act	TrxR1 inh	PI4K2A inh	GALK inh
O=C(O)CN1C(=O)/C(=C/c2ccc(N3CCCCC3)o2)SC1=S	5.3%	2.9	-25.1%	28.2µM*	-19.5	12.7%
O=C(C[n+]1cnn(CC(=O)c2ccc(Cl)cc2Cl)c1)c1ccc([N+](=O)[O-])cc1	-7.0%	-1.8	-47.4%	50.1µM*	-3.0	-0.1%
CCCOc1ccc(/C=C/C(=O)Nc2cc(C(C)(C)C)ccc2OC)cc1OC	.	9.0	.	.	.	.
O=C(C1COc2ccccc2O1)N1CCN(c2ccc(F)cc2)CC1 (stereo unspecified)	5.3%	-2.1	27.5%	9.1%	0.0	0.0%
C/C=C1\COC(C(=O)NCc2cccc(OC)c2OC)(C(F)(F)F)C=C1C=C1CCCCC1 (stereo unspecified)	-3.3%	2.9	-13.4%	5.01µM*	-1.3	.
COCC(C)NCC(=O)NC(C)CCc1ccccc1 (stereo unspecified)	-3.1%	-30.4*	-31.2%	-28.0%	6.0	0.3%
Cn1c(=O)n(CCC(=O)NCc2nnc3n2CCC3)c2ccccc21	.	-5.8	.	.	.	.
CC(C)(CNC(=O)c1cccc2ccccc12)CNC(=O)c1cccc2ccccc12	.	9.5	.	.	.	.
COc1cc(/C=C(\C#N)C(N)=O)ccc1OCc1c(C)no[n+]1[O-]	-5.3%	-0.7	-27.1%	2.4%	1.8	.
COc1ccc(CCNC(=O)c2nn(Cc3ccccc3)c(=O)c3ccccc23)cc1	.	11.8	.	.	.	.
Cc1cc(C(=O)NNC(=O)/C=C/c2ccco2)c(C)o1	3.9%	-0.8	16.0%	2.82µM*	-10.7	.
CCOC(=O)N1CCN(c2cc(=O)n(-c3ccc(C)cc3)c(=O)[nH]2)CC1	9.1%[57.1 µM]	-12.8	22.8%	?	2.9	-0.3%
C=C1C(=O)C23C(O)C1CCC2C12CCCC(C)(COC(C)=O)C1C(O)C3(O)OC2 (stereo unspecified)	-7.4%	-3.8	-56.3%	7.08µM*	1.7	.
O=C(/C=C/c1ccco1)NCCc1ccc(F)cc1	4.4%	-9.0	-44.6%	44.7µM*	0.3	-1.0%
COc1ccc(C(C#N)N2CCC(c3ccccc3)=N2)cc1 (stereo unspecified)	8.2%[57.1 µM]	-1.5	-12.8%	15.8µM*	2.5	3.2%
Cc1cc(=O)n(-c2ccc(C(=O)O)cc2)[nH]1	2.4%	2.1	3.0%	45.0%	-56.3*	0.8%
Cc1ccc(C)c(C(NC(=O)C2CCCCC2)c2cccnc2)c1 (stereo unspecified)	.	1.7	.	.	.	.
O=C(N/N=C/c1ccc([N+](=O)[O-])o1)c1ccccc1NS(=O)(=O)c1cccs1	-1.3%	5.3	-48.4%	39.8µM*	-6.2	5.2%
COc1ccc(Br)cc1CN1CCCCCCC1	9.7%	-30.4*	-12.1%	9.1%	-1.1	-0.1%
Cc1ccc(C(=O)Nc2ccc3oc(-c4ccncc4)nc3c2)cc1C	.	-1.4	.	.	.	.
Clc1ccc(C2Nc3cccc4cccc(c34)N2)cc1Cl	-0.6%	8.8	-9.0%	44.7µM*	-6.0	2.1%
CC(=O)NC(C)CCc1ccccc1 (stereo unspecified)	-5.7%	-8.0	6.4%	7.7%	-4.0	-2.2%
CCOC(=O)C1=C(C)NC(=S)NC1c1ccc(-c2ccc(Cl)cc2)o1 (stereo unspecified)	-3.3%	-3.3	-20.5%	?	0.2	1.7%
O=C(NCc1ccccn1)C1CCC(=O)N1C1CCCC1 (stereo unspecified)	-12.8%	-8.8	10.8%	-28.8%	0.2	.
Cc1ccc(NC(=O)NC2CCCCC2)cc1Cl	4.8%	-6.0	8.9%	18.1%	-71.0*	0.8%
SMILES	TrxR1 substrate	LDHA block	a7 integrin act	TrxR1 inh	PI4K2A inh	GALK inh
O=C(CSc1nnc(-c2ccco2)c(-c2ccco2)n1)Nc1ccccc1	-13.4%	9.6	-23.6%	5.01µM*	-25.3	3.3%
CCOc1ccc(C(=O)CCN2CCCCCC2)cc1	0.6%	1.3	-62.1%	0.251µM*	34.0	11.4%
COc1cc(NC(=O)c2cnc(NCc3ccc4c(c3)OCO4)nc2C)cc(OC)c1	.	13.9	.	.	.	.
CC1CCC[C@@]2(CCc3cc4c5c(c(=O)oc4cc3O2)CCC5)C1 (stereo partly specified)	.	8.7	.	.	.	.
CCCCn1c(CCC(=O)NCc2ccc(OC)cc2)nc2c1c(=O)[nH]c(=O)n2CCCC	.	-1.7	.	.	.	.
O=C(NC1CCCC1)c1ccc(CS(=O)(=O)Cc2ccccc2F)o1	-7.7%	-8.1	4.47µM*	13.0%	5.1	-4.7%
CN1CCCN(Cc2ccccc2C(F)(F)F)CC1	18.8%	-33.9*	-21.8%	31.1%	-3.5	3.1%
CCN(CC)c1ccc(NC(=S)NC(=O)c2cccs2)cc1	-7.1%[57.1 µM]	-1.4	2.4%	79.4µM*	-1.5	3.8%
Cc1cccn2c(=O)c3cc(C(=O)NC4CCCCC4)n(C)c3nc12	6.5%	0.5	14.1µM*	2.4%	4.1	-9.5%
CCCOC(=O)c1ccc(Nc2nc(C(=O)OCC)nc3ccccc23)cc1	.	-33.8*	.	.	.	.
Cc1ccc(N2C(=O)C3C4C=CC(CNC(=S)N5CCN(c6ccccn6)CC5)(O4)C3C2=O)cc1 (stereo unspecified)	4.8%	-0.2	-24.7%	11.2µM*	4.0	11.1%
CS/C(=C\[N+](=O)[O-])Nc1ccccc1	11.6%[57.1 µM]	-3.6	-6.2%	1.26µM*	-11.5	-3.3%
O=C(NCc1ccccc1)C1(C(F)(F)F)C/C(=C/Cc2ccccc2)CCCO1 (stereo unspecified)	-7.7%	.	.	-10.6%	.	.
Cc1nc(C2COc3ccccc3O2)sc1C(=O)O (stereo unspecified)	5.3%[57.1 µM]	2.0	20.0%	3.3%[2.29 µM]	-63.0*	1.6%
CC(=O)N(C)C1=C(N2CCOCC2)C(=O)c2ccccc2C1=O	-13.7%	66.5	-5.5%	-16.0%	-23.0	0.8%
O=C1NN(c2cccc(Br)c2)C(=O)/C1=C\c1ccccc1	?	4.5	-9.3%	11.2µM*	1.6	-12.8%
C=C(C)COc1ccc2c(C)c(CCC(=O)N3CCC(C(N)=O)CC3)c(=O)oc2c1	.	10.5	.	.	.	.
Cc1c(C)c2ccc(OC(C)C(=O)NCCCn3ccnc3)c(C)c2oc1=O (stereo unspecified)	60.9%	-0.2	-24.1%	21.7%	5.8	-2.2%
COc1ccc(/C=N/Nc2nncn2N)cc1Br	-10.9%	37.1	-1.2%	21.6%[57.1 µM]	-53.6*	3.6%
Cc1ccc(S(=O)(=O)N=Nc2c(O)[nH]c3ccccc23)cc1C	-6.2%[57.1 µM]	-36.1*	-32.6%	-16.7%[57.1 µM]	8.4	-2.9%
CCSC(=O)N1CCN(/[N+]([O-])=N/Oc2ccc([N+](=O)[O-])cc2[N+](=O)[O-])CC1	1.8%	-1.0	.	11.2µM*	.	.
O=C1ON=C(c2ccc([N+](=O)[O-])cc2)/C1=C/c1ccccc1O	3.9%	-42.6*	-6.0%	17.8µM*	-5.0	.
